High-throughput results: PubChem BioAssay, National Center for Advancing Translational Sciences (NCATS)
A selection: hits, their analogues and other compounds. The true share with any hit is near 8.3%.
Giardia FBPA inh: Giardia lamblia aldolase inhibition; A8B2U2; purified Giardia FBPA; Potency, µM (doses to about 59.6 µM), for inactives: top-dose activity, negative = inhibition, usual class: inhibitors; 0.71% of 290,000 active; note: potency is the fitted concentration of half-maximal effect; nearly all actives have a fitted effect of over 55% in size
Target sequence (A8B2U2 whole entry, looked up): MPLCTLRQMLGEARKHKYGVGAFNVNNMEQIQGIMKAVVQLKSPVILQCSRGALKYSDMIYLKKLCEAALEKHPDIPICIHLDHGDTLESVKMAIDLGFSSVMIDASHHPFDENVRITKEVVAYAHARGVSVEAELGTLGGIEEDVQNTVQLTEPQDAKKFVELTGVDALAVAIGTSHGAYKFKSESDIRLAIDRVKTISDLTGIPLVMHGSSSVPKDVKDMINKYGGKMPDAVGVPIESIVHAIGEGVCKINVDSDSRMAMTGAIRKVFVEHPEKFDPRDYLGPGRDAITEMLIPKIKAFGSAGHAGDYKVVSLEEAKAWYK
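Giardia FBPA (40 nM reagent) was preincubated 10 min at RT with compound (up to 57.5 uM final), then substrate plus GAPDH/TPI/NAD/arsenate coupling system with diaphorase/resazurin was added; resorufin fluorescence (525/598 nm) was read after 20 min.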
FMDV inh: foot and mouth disease virus antiviral activity | FMDV antiviral cell-based qHTS | Potency, µM (series often up to 57.9 µM), inactives show top-dose activity change, negative = inhibition, hits mostly inhibitors | 1.2% of 410,000 active; calls by dose curve; tested in HEK293T cells; note: read-out not given here; potency is the fitted concentration of half-maximal effect; nearly all actives have a fitted effect of over 45% in size
HCV inh: blocks hepatitis C virus | Huh7.5.1 HCVcc-Cre infection, luciferase reporter, 44 h | Potency, µM (titrated, usually from 41.8 µM), for inactives: top-dose activity change, negative = inhibition, hits mostly inhibitors | 3.4% of 340,000 active | AID 651820; note: potency is the fitted concentration of half-maximal effect
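Luciferase read-out (15 sec integration) after a 15 min room-temperature substrate step quantifies HCVcc-Cre infection. Cells, 1,000 per well, had compound added 4 h post-plating, then virus at ~0.5 moi, and were cultured 44 h.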
MARV entry inh: inhibitors of Marburg virus binding or cell entry. Marburg virus pseudotyped entry inhibition, cell reporter. Potency, µM (titrated, usually from 37.8 µM), inactives show at the top dose activity change, negative = inhibition, most hits filed as inhibitors. 1.8% of 300,000 active. AID 540276; calls by dose curve; tested in HEK293 cells; note: potency is the fitted concentration of half-maximal effect
HCMV inh: inhibitors of human cytomegalovirus. HFF cells, HCMV-luciferase reporter, 72 h; stronger effect = lower value. 4.5% of 410,000 active. activity change, negative = inhibition, % at 57.5 µM; in the data active = activity change below about -60%; inconclusive = no clear call, values can overlap the other calls; inactive = above about -39%
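Steps: HFFs plated, 16 h 37C; compounds added; HCMV-luciferase added to MOI 1 PFU/cell; 72 h 37C; OneGlo reagent, 5 min room temperature; luminescence read, normalized to controls.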
LASV entry inh: blocks Lassa virus binding to or entry into cells; Lassa virus pseudotype entry inhibition, cell reporter; Potency, µM (highest dose often 37.9 µM), for the others: top-dose activity change, negative = inhibition, hits mostly inhibitors; 1.2% of 300,000 active; calls by dose curve; tested in HEK293 cells; note: potency is the fitted concentration of half-maximal effect; nearly all actives have a fitted effect of over 50% in size
Starred values were filed as active, the others as inactive; u = inconclusive; x = no result shown; ! = a repeat was not active; [ ] = remark or other dose. Unless noted, calls come from the whole dose curve; as a rule, active = well fitted curve in the direction sought with a large enough effect; inconclusive = small, poorly fitted or top-dose-only effect, or another doubt; inactive = no such curve, though single readings can be large; an effect the other way counts as inactive or inconclusive. % is set by controls: 0 for no effect and ±100 for the full control effect.

SMILES	Giardia FBPA inh	FMDV inh	HCV inh	MARV entry inh	HCMV inh	LASV entry inh
Cc1nc2ccccc2c2oc(C(=O)NCc3ccccn3)cc12	6%	u	u	-19%	u	-10%
CCOC(=O)[C@]12Cc3cc(Cl)ccc3[C@H]1N(C)C(=O)c1ccccc12	x	u	x	x	68	x
C=C(C)C(O)/C=C/c1ccc(Br)cc1 (stereo unspecified)	0%	x	x	12%[14.2 µM]	x	x
Cn1c(=O)n(C/C=C/c2ccccc2)c(=O)c2c1nc1n2CCN1c1ccc(F)cc1	x	-2%	x	x	-22	9%[46.1 µM]
COc1cccc(NC(=O)Nc2cccnc2)c1	-5%	47%	19%	x	-26	x
CCOC(=O)N1CCN(C(=O)c2ccc(-c3ccccc3OC)nc2N2CCC(N3CCCC(CO)C3)CC2)CC1 (stereo unspecified)	x	-1%	x	x	x	x
COc1ccccc1-c1nnc(C2CCN(C(=O)c3ccccc3C)CC2)o1	x	6%	x	u	-10	2%[46.1 µM]
O=C(c1ccccc1)N1CCN(c2ncnc3sc4c(c23)CCC4)CC1	-1%	22µM*	u	u	u	-18%
Cc1ccc2[nH]c3c(NCc4ccccc4)ncnc3c2c1	6%	u	7.9µM*	x	u	x
CCOC(=O)[C@@H](C#N)[C@@H](Cc1ccccc1)c1ccco1	x	x	x	1%	x	x
CCOc1cc2c3c(c1)C(C)=CC(C)(C)N3C(=O)C2=O	-7%	28%	-23%	x	-63*	x
CCOC(=O)N[C@H](C(=O)N1CCC[C@H]1C(=O)NC1CCCC1)c1ccccc1	x	x	x	x	6	x
Cc1ccc2nc(C(Cl)(Cl)Cl)nc(N/N=C/c3ccc([N+](=O)[O-])cc3)c2c1	x	22µM*	u	10%[46.1 µM]	-28	25%
O=C(Cc1cccs1)N1CCN(c2nc(-c3ccc(Cl)cc3)cs2)CC1	-12%	u	u	u	-108*	-25%
Cc1ccc(Cl)cc1NC(=O)CSc1nc(C)c(C)c(C)c1C#N	x	-26%	x	-34%[46.1 µM]	-85*	-3%[46.1 µM]
Cn1cnc([N+](=O)[O-])c1Oc1cccc2ccccc12	-9%	28µM*	u	u	11	0%
COc1c(CC=C(C)C)c(O)cc2oc(=O)c3c4ccc(O)cc4oc3c12	x	6%	4µM*	x	x	x
COc1ccc(O[C@H]2C=C[C@@H](c3ccccc3)O[C@H]2COC(=O)CCC(C)=NO[C@H](C)c2cn([C@H](CO)Cc3ccccc3)nn2)cc1	x	x	x	-9%[14.2 µM]	x	u
CCn1cc(CNC(=O)c2ccc3nc(Cc4ccccc4F)oc3c2)cn1	10%	-18%	11µM*	-5%[46.1 µM]	-3	7%[46.1 µM]
COC(=O)c1ccccc1NC(=O)CSc1nc2ccccc2nc1Cc1ccccc1OC	x	-14%	x	x	7	19%[46.1 µM]
CC(C)C1C(=O)O[C@@H]2CCN3CC=C(COC(=O)[C@](C)(O)[C@]1(C)O)[C@H]23 (stereo partly specified)	3%	x	x	x	x	x
COc1cccc2c1O/C(=N\O)C(C(=O)Nc1ccc(C)cc1)C2 (stereo unspecified)	-6%	6%	u	x	-60*	x
O=C(CCCCCn1c(=O)[nH]c2ccccc2c1=O)N1CCN(Cc2ccc3c(c2)OCO3)CC1	2%	u	u	u	-19	16µM*
O=C(Nc1nnc(-c2ccccc2Cl)o1)c1ccc(S(=O)(=O)N2CCCCCC2)cc1	u	-25%	u	u	x	u
Cc1cc(C)c(OCC(=O)Nc2cccc(NC(=O)c3ccco3)c2)c(Br)c1	-6%	u	u	u	-76*	-12%
SMILES	Giardia FBPA inh	FMDV inh	HCV inh	MARV entry inh	HCMV inh	LASV entry inh
O=C1CCCC2CCCCN12 (stereo unspecified)	6%[188 µM]	x	x	x	x	x
CC1CCCCN1c1ncnc(N)c1[N+](=O)[O-] (stereo unspecified)	1%	-18%	-1%	-5%[46.1 µM]	-77*	x
COc1ccc2oc(=O)c(C(=O)Nc3cccc(C(=O)O)c3)cc2c1	x	u	x	2.8µM*	107	4%[46.1 µM]
Cc1nc2ccc(C(C(F)(F)F)(C(F)(F)F)C(F)(F)F)cc2[nH]1	-15%	0%	u	-19%	-2	16µM*
CCOC(=O)C1CCN(C(=O)c2nn(-c3ccc(C)cc3)c(=O)c3c2c2ccccc2n3C)CC1	x	-30%	x	-1%[46.1 µM]	1	34%[46.1 µM]
COc1cccc(/C=N/Nc2ncccc2[N+](=O)[O-])c1OC	-3%	7.1µM*	-10%	1.6µM*	66	u
CCN(CC)CCCNC(=O)c1ccc(C)c(NC(=O)C2=C(C)OCCS2)c1	1%	-8%	8%	x	u	x
CS(=O)(=O)N1CCN=C1SCc1ccc([N+](=O)[O-])cc1	-3%	-7%	7%	u	-65*	3%
CCOc1cccc(CN(C)CC2CCCN(CCc3ccc(Cl)cc3)C2)c1O (stereo unspecified)	-1%	-1%	5µM*	x	-12	x
O=C1NCCOC(=O)[C@@H](Cc2ccc(F)cc2)CC/C=C/C[C@@H]1CC(=O)N(CCO)Cc1ccccc1	x	-30%	2%	x	-63*	x
CC(=O)c1cn(CCCOc2ccccc2)c2ccccc12	-14%	u	7.1µM*	x	-13	x
Cc1ccc(C(=O)O/N=C/c2ccc(N(C)C)cc2)cc1	-1%	49%	1%	4%	u	16%
COC(=O)[C@H]1[C@H](CO)[C@H]2Cn3c(ccc(Br)c3=O)[C@H]2N1Cc1ccccc1Cl	x	x	x	x	7	x
COc1ccccc1NC(=O)Nc1ccc(NC(=O)c2ccccc2O)cc1	5%	-1%	13µM*	x	-28	x
COc1ccccc1C1Nc2ccccc2-n2c(-c3ccccc3)c3c(=O)n(C)c(=O)n(C)c3c21 (stereo unspecified)	x	u	x	u	-96*	u
COC(=O)C(c1cccc(OC)c1)(c1cn(C)c2ccccc12)C(Nc1ccccc1)c1ccccc1 (stereo unspecified)	x	x	x	x	-6	x
CC(Oc1ccc(F)cc1)C(=O)Nc1nc(-c2ccccn2)cs1 (stereo unspecified)	x	u	8.9µM*	u	-90*	u
Oc1ccc(/C=N\Nc2cc(N3CCOCC3)nc(N3CCOCC3)n2)c(O)c1	-29%	-12%	u	u	22	u
Cn1c(=O)c2c(nc(NCCc3ccccc3)n2Cc2ccc(F)cc2)n(C)c1=O	-4%	u	u	x	-24	x
Cc1cccc(N2CCN(C(=O)c3cn4ccccc4n3)CC2C)c1 (stereo unspecified)	10%	u	-10%	u	-62*	-5%[46.1 µM]
